± gives the standard deviation.
Each sequence was assayed on MILI (PIWIL2) piRISC loaded with L1MC piRNA (26 nt) (assay: pre-steady-state target cleavage rate (min^-1); guide: L1MC piRNA 5'p-UAACUAAAUACUAUGCAAGCUGUAGG; MIWI and MILI are mouse PIWI proteins and EfPiwi is from a freshwater sponge; tags in brackets are library labels; higher = faster piRNA-guided slicing of the target). Conditions: auxiliary factor: 500 nM mouse GTSF1.
Procedure, shortened: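 Cleave-'n-Seq used a transcribed, DNA-blocked target RNA library at 0.1 nM and active affinity-purified piRISC with one synthetic guide at 1 nM, with or without 500 nM GTSF1 partner protein, in HEPES–potassium acetate buffer at 33 °C for 0–8 or 0–960 min. Uncleaved targets were sequenced and normalised to depth and to weakly complementary targets, and three trials were pooled with k3 capped at 0.0001 min^-1. The pre-steady-state cleavage rate was estimated by a burst-and-steady-state fit.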

Sequence	pre-steady-state target cleavage rate
UCCUGGAUGUGCUUGCAUAGUAUUUAGUGA	0.11 ± 0.017
UCCUGGAUGAGCUUGCAUAGUAAUUACUUA	0.00616 ± 0.004
UCCUGGAUGUCGUUGCCAUAGUAUUUAGUUA	0.00586 ± 0.0034
UCCUGCUACAGCUUGCAUUCAAUUUAGUUA	0.00485 ± 0.0037
UCCUGGAACAGCUUGCAUAGAUUUUACAAA	0.00713 ± 0.0045
UCCUGGAUGAGCUUGCAAAGUAUUUAGAUA	0.117 ± 0.022
UCCUGCUAGUCCUUGCAUAGUAUUUAGUAA	0.0749 ± 0.018
UCCUGGAUCAGCUUCGAUAGUAUUUAGAAA	0.0608 ± 0.017
UCCUGGAUGAGCUUGCUUAGUAUUUAGAAA	0.0548 ± 0.017
UCCUCCUACAGCUUGCUAAGUAUUUAGUAA	0.0708 ± 0.013
UCCUGGAACAGCUUGCAUAGAAAUUAGUUA	0.0351 ± 0.0085
UCCUGGUACAGCUUGCAUAGAUUUUAGUAA	0.0172 ± 0.008
UCCUGCUACAGCUUGCUAAGUAUUUAGUAA	0.0923 ± 0.022
UCCUGGAUGAGCUUGCAUAGUAUUAUCAAA	0.00461 ± 0.0034
UCCUGGAUGUGCUUGCUUAGUAUUUAGAAA	0.0749 ± 0.017
UCCUGGAACAGCUUGGAUAGAAUUUAGUUA	0.0521 ± 0.013
UCCUGGAUGUCGUUGCAUAGUAUUAAGUUA	0.142 ± 0.028
UCCUGCUACAGCUUGCAUAGUAAAUACAAA	0.0117 ± 0.006

Sequence	pre-steady-state target cleavage rate
UCCUGGAACAGCAAGCAUAGUAUUUAGUAA	0.271 ± 0.025
UCCUGCUACAGCUUGCUAUGUAUUUAGUAA	0.0455 ± 0.019
UCCUCCUACAGCUUGCUAAGUAUUUAGAAA	0.0796 ± 0.016
UCCUGGAACACCUUGCAUAGUAUUUAGUAA	0.17 ± 0.022
UCCUCCUACAGCUUCCAUACUAUUUAGUUA	0.0171 ± 0.0071
UCCUGCUACAGCUUGCAUAGUAUAUUCAAA	0.209 ± 0.059
UCCUGGAUCAGCAACCAUAGUAUUUAGUUA	0.116 ± 0.013
UCCUGCUACAGGUUGCAUAGUAUUUACUUA	0.0231 ± 0.011
UCCUGGAUGUCCUUGCAUAGUAUAAUCAAA [g8:g19:cont:t1A]	0.00606 ± 0.0037
UCCUGGAUGAGCUUGCAUACUAUUUUGUUA	0.0073 ± 0.005
UCCUGGAUGUCGAAGCAUAGUACUUAGUUA	0.00746 ± 0.0031
UCCUGGUACAGCUUGCAUAGUUUUUAGAUA	0.0378 ± 0.017
UCCUGGAUGUCGAUGAAUAGUAUUUAGUUA	0.00887 ± 0.0033
UCCUGGAUCAGCUUGCAAUGUAUUUACAAA	0.0196 ± 0.0061
UCCUGGUACAGCUUGCAUAGAAUUUAGAUA	0.0253 ± 0.013
UCCUGGAACAGCUACGAUAGUAUUUAGAAA	0.0308 ± 0.011
UCCUGGUACAGCUUGCAUAGUAUUUACUAA	0.0179 ± 0.0081
UCCUCCUACAGCUUCCAUAGUUUUUAGUUA	0.0195 ± 0.0081

Same assay, conditions: auxiliary factor: none (no GTSF1)

Sequence	pre-steady-state target cleavage rate
UCCUGGAUGUCGAACGUAAGUAAUUUGUUA	< 0.0001
UCCUGGAUGUCGAACGAAAGUAUUUUGUUA	< 0.0001
UCCUGGAUGUCGAAGCAUAGAAUUUAGUAA	< 0.0001

From the supplement of paper PMC10338343
